According to PubChem BioAssay AID1259422 (The Scripps Research Institute Molecular Screening Center, 2018):
Where “and” joins values, the source holds several entries; their conditions need not be identical. Identical values can stand only once. About 9,300 (1.5%) of roughly 640,000 compounds were called active. No stated cut-off is given here; in the data, active means inhibition above about 32%; inactive means the rest. What follows is part of a selection rich in actives, with near analogues and random picks from the rest.

Assay: TEAD-YAP interaction inhibition, primary screen, TEAD-YAP interaction inhibitor project, luminescence, HEK-TIYL cells (AID 1259422);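 further: 0% = median of test compound wells and 100% = reference inhibitor wells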
Conditions: TEAD-Gal4/YAP UAS-luciferase luminescence, at 9.12 µM, hits give high values

Row | SMILES | inhibition
1 | COc1cc(C(=O)Oc2ccccc2Cl)cc(OC)c1OC | 0.19% (inactive)
2 | COc1cccc(/C=N/NC(=O)C(=O)Nc2cccc3ccccc23)c1O | 65.7% (active)
3 | CSc1nnc2c(n1)OC(c1ccc(N(C)C)cc1)Nc1ccc(Br)cc1-2 (centres undefined) | -2.24% (inactive)
4 | Cc1nc(N2CCC(NCC(F)(F)F)CC2)nc2cc3c(cc12)CCC3 | -15.4% (inactive)
5 | O=C(Cn1cnc2ccccc2c1=O)NCc1ccccc1 | 2.51% (inactive)
6 | CC1CCc2sc(NC(=O)Cc3cccc4ccccc34)c(C#N)c2C1 (centres undefined) | 2.89% (inactive)
7 | CN1C(=O)C(O)=C(c2ccccc2)S1(=O)=O | 5.68% (inactive)
8 | COC(=O)/C=C1\Nc2ccccc2OC1=O | -5.86% (inactive)
9 | COc1ccccc1N1CCN(c2ncnc3sc(C(=O)N4CCCCC4C)c(C)c23)CC1 (centres undefined) | 6.82% (inactive)
10 | CC(C)n1cnc2c(NC3CCN(Cc4ccccc4)CC3)nc(-c3ccc(N4CCOCC4)nc3)nc21 | 36.3% (active)
11 | Cc1ccc2oc(C(=O)Nc3ccccc3F)cc(=O)c2c1 | 4.72% (inactive)
12 | CCOC(=O)C(=O)C(C#N)c1ccc(OC(C)C)cc1 (centres undefined) | 2.75% (inactive)
13 | CC(=O)C1=C(O)C(=O)N(c2ccc(C(=O)O)c(O)c2)C1c1ccccc1 (centres undefined) | 1.91% (inactive)
14 | CCSCCOC(=O)C1=C(C)NC2=C(C(=O)CC(c3ccccc3)C2)C1c1ccccc1 (centres undefined) | 7.09% (inactive)
15 | Fc1ccc(C2C=C(c3cccs3)NC(=S)N2)cc1 (centres undefined) | 13.5% (inactive)
16 | O=C(NCCN1CCCCC1CO)c1ccc(OC2CCN(C(=O)C3CC3)CC2)cc1 (centres undefined) | 1.44% (inactive)
17 | CCOC(=O)N1CCc2c(sc(NC(=O)/C=C/c3cccc([N+](=O)[O-])c3)c2C#N)C1 | 33.5% (active)
18 | CCOc1ccc(C2=CC(c3cc(OC)c(OC)c(OC)c3)n3ncnc3N2)cc1 (centres undefined) | 66.9% (active)
19 | COC(=O)c1c(C)oc2c1cc(NS(=O)(=O)c1ccc(Cl)cc1)c1ccccc12 | 11.4% (inactive)
20 | O=[N+]([O-])c1ccc(-c2csnn2)cc1 | -3.36% (inactive)
21 | O=C(Nc1ccccc1C(F)(F)F)c1cc(S(=O)(=O)NC2CCCC2)ccc1F | 1.13% (inactive)
22 | CN(C)CCNc1ccnc2c(-c3ccc(F)c(Cl)c3)cnn12 | -31.8% (inactive)
23 | Oc1c(CN2CCCC2)cc(COCc2ccccc2)c2cccnc12 | 63% (active)
24 | COc1cc2c(cc1OC)C1CN3CCc4cc(OC)c(OC)cc4C3CN1CC2 (centres undefined) | 5.47% (inactive)

Row | SMILES | inhibition
25 | COC(=O)C1CCN(C(=O)c2ccc(Cl)c([N+](=O)[O-])c2)CC1 | 1.51% (inactive)
26 | Cc1nc(NC(=O)c2ccc(C(C)(C)C)cc2)sc1C(=O)N1CCOCC1 | 13.1% (inactive)
27 | COc1ccc(Cl)cc1NC(=O)c1cnc(N2CCN(c3ncccn3)CC2)c2ccccc12 | 12.9% (inactive)
28 | CC1=C(C(=O)OCc2ccccc2)C(c2cccc(I)c2)C2=C(CC(C)(C)CC2=O)N1 (centres undefined) | 6.12% (inactive)
29 | Cc1cc(N2CCCC2)nc(N2CCN(C(=O)c3ccccc3Cl)CC2)n1 | 33.1% (active)
30 | Cc1ccc(C(=O)COC(=O)c2ccc(-n3cnnn3)cc2)cc1 | 11.7% (inactive)
31 | CN1CCN(c2ncnc3c2c(-c2ccccc2)cn3-c2ccccc2)CC1 | 4.3% (inactive)
32 | COc1ccc(OC)c(C(=O)COc2ccc(Br)cc2C#N)c1 | 52.8% (active)
33 | Cc1ccc(S(=O)(=O)NC(C)Cc2cccs2)cc1 (centres undefined) | 5.37% (inactive)
34 | CC1(C)Cc2c(c(N3CCOCC3)nc3sc4c(N5CCCCC5)nnnc4c23)CO1 | -1.34% (inactive)
35 | COc1ccccc1N/C=C/C(=O)c1ccc(OC)c(OC)c1 | -24% (inactive) and -18.3% (inactive)
36 | COC(=O)/C=C(C(=O)OC)/C(C(=O)OC)=C1\Nc2ccccc2NC1=O | 8.52% (inactive)
37 | CS(=O)(=O)c1ccc(NCc2ccco2)cc1 | -0.14% (inactive)
38 | O=C1CCCC2=C1C(c1c(F)cccc1Cl)Nc1ccc(C(=O)c3ccccc3)cc1N2 (centres undefined) | -16.1% (inactive)
39 | Cc1ccc2c(c1)NC(=O)C(CC(=O)NCCN(C)C1CCCCC1)O2 (centres undefined) | -13.3% (inactive)
40 | Cc1cc2c(cc1C)NC(c1cccc3ccccc13)C1=C(CC(C)(C)CC1=O)N2 (centres undefined) | -9.75% (inactive)
41 | O=C(CCSc1nc(-c2ccccc2)cs1)N1CCOCC1 | -10.1% (inactive)
42 | OCCNc1ncnc2nc(-c3ccccc3)[nH]c12 | 6.88% (inactive)
43 | Cn1cc(-c2nc(Nc3ccc(-n4cnc(N5CCC(O)CC5)n4)cc3)ncc2Br)cn1 | 85.4% (active)
44 | CCCCOC(=O)C(C)Oc1ccc2c(=O)c(-c3ccc(Cl)cc3)coc2c1 (centres undefined) | -32.8% (inactive)
45 | N#CC(C#N)=Cc1ccc(N2CCN(Cc3ccccc3)CC2)c([N+](=O)[O-])c1 | 4.11% (inactive)
46 | COc1cccc(/C=N/NC(=O)c2cc(-c3cccs3)[nH]n2)c1O | 68% (active)
47 | N#Cc1cc(-c2ccnc(Nc3ccc(-n4cnc(-c5ccccn5)n4)cc3)n2)cc(N2CCOCC2)c1 | 43.5% (active)
48 | c1ccc(OCCn2ncc3c(N4CCCC4)ncnc32)cc1 | 81% (active)

Row | SMILES | inhibition
49 | COc1ccc(OC)c(NC(=O)CN2CCC(n3c(C)nc4cc(F)ccc43)CC2)c1 | -30.9% (inactive)
50 | COc1cc(-c2cnn3c(N4CCOCC4)ccnc23)cc(OC)c1OC | 76.6% (active)
51 | CCOC(=O)c1ccc(S(=O)(=O)NNC(=O)CCN2C(C)CCCC2C)cc1 (centres undefined) | 4.62% (inactive)
52 | CNC(=O)c1ccccc1Nc1cc(Nc2ccc(C(=O)N(C)C)cc2)ncc1C(F)(F)F | 77.1% (active)
53 | CC(=O)Oc1cc(C(=O)Nc2cccc(C#N)c2)cc(C(=O)Nc2cccc(C#N)c2)c1 | -1.56% (inactive)
54 | O=C(Cc1cccc(Cl)c1)NCC1CCC2(CCN(C(=O)C3CC3)CC2)O1 (centres undefined) | -0.11% (inactive)
55 | COc1ccc(C(=O)CSC2=C(C#N)C(c3cccs3)CC(=O)N2)cc1 (centres undefined) | -82.2% (inactive)
56 | COc1ccc(CSc2n[nH]c(C)n2)cc1Cl | 44.5% (active)
57 | O=c1oc2ccc(Br)cc2cc1-c1cn2c(n1)sc1ccccc12 | 2.88% (inactive)
58 | Cc1ccc(/C=N\NC(=O)c2cc(C(C)(C)C)[nH]n2)cc1 | 45.2% (active)
59 | CC(C)n1c(Nc2ccc(N3CCOCC3)cc2)nc2c(NCCc3ccc(O)cc3)ncnc21 | 12.6% (inactive)
60 | CCc1ccccc1NC(=O)c1ccc(F)c(S(=O)(=O)NC2CCCCCC2)c1 | -8.09% (inactive)
61 | Cc1cc(C(=O)COC(=O)CCC(=O)c2cccs2)c(C)n1Cc1ccco1 | -6.67% (inactive)
62 | O=C(CNC(=O)c1ccco1)N/N=C/c1ccc(F)cc1 | 2.91% (inactive)
63 | N#CC1(NS(=O)(=O)c2cc([N+](=O)[O-])ccc2Cl)CCCCC1 | -2.76% (inactive)
64 | CCOC(=O)Nc1cc(=O)c2cc(C)ccc2o1 | 41.8% (active)
65 | CC1=C/C(=N\S(=O)(=O)c2ccccc2)C=C(Br)C1=O | -6.31% (inactive)
66 | Cc1nc(-c2ccc(NC(=O)c3cccc(Br)c3)cc2)cs1 | -71.4% (inactive)
67 | CCN1/C(=c2/s/c(=C3/C(=O)N(c4ccccc4)NC3=Nc3ccccc3)n(CC)c2=O)Sc2ccc(OC)cc21 | 5.23% (inactive)
68 | Cc1cc(C(=O)N2CCOCC2)c2ccccc2n1 | 6.26% (inactive)
69 | CCc1ccc(NC(=O)C2CCN(S(=O)(=O)c3ccc4c(c3)CCC(=O)N4)CC2)cc1 | -10.1% (inactive)
70 | CCCN1CCc2nc(NC(=O)COc3ccc(Cl)cc3Cl)sc2C1 | 45% (active)
71 | Cc1ccc2nc(-c3ccc(Br)cc3)cn2c1 | 75.2% (active)
72 | COc1cc(C(=O)NC(c2ccccc2Cl)c2cc([N+](=O)[O-])c3cccnc3c2O)cc(OC)c1OC (centres undefined) | -0.41% (inactive)

Row | SMILES | inhibition
73 | CCCC(=O)Nc1nc2ccc(S(=O)(=O)N(C)C)cc2s1 | -15.2% (inactive)
74 | COc1ccc(CNc2nc(-c3ccccc3)nc3c2ncn3C(C)C)cc1 | -3.1% (inactive)
75 | Cc1ncsc1C(=O)N1CCC(c2c(S(C)(=O)=O)cnc3ncnn23)CC1 | 11.5% (inactive)
76 | CCN(CC)c1ccc2cc(-c3nnc(Nc4ccccc4F)s3)c(=O)oc2c1 | 2.05% (inactive)
77 | CCOC(=O)c1sc2nc(C)nc(OCc3ccccc3C)c2c1C | -7.17% (inactive)
78 | O=C(Nc1ccc(Cl)c(Cl)c1)c1ccc(C(=O)Nc2ccc(Cl)c(Cl)c2)cc1 | -3.3% (inactive)
79 | CN(Cc1cccnc1)C(=O)c1cc(COc2ccc3ncccc3c2)on1 | 40.8% (active)
80 | CCOC(=O)c1ccc(NC(=O)C2CC(=O)N(CCc3ccccc3)C(=Nc3ccccc3)S2)cc1 (centres undefined) | 5.21% (inactive)
81 | Cc1ccc(/C=C2/SC(=O)N(CCC(=O)O)C2=O)cc1 | 19.7% (inactive)
82 | OC1(c2ccc(F)cc2)CC2CCC(C1)N2c1ncnc2nc[nH]c12 (centres undefined) | 1.25% (inactive)
83 | O=C(CC(=O)N1CCc2ccccc21)C(=O)CC(=O)N1CCc2ccccc21 | 8.39% (inactive)
84 | O=C(Nc1ccccc1F)c1cnc(N2CCN(c3ncccn3)CC2)c2ccccc12 | 25.2% (inactive)
85 | C/C(=C\C(=O)ONC(=O)c1ccccc1)NCc1ccccc1 | -18.2% (inactive)
86 | c1ccc(Nc2nc(Nc3ccc(N4CCOCC4)cc3)nc3nc[nH]c23)cc1 | 24.1% (inactive)
87 | CCOC(=O)C1CCN(Cc2cccc([N+](=O)[O-])c2)CC1 | -8.78% (inactive)
88 | Nc1nc(SCC(=O)Nc2ccc(F)c(Cl)c2)n[nH]1 | 4.23% (inactive)
89 | CCCOc1c(Cl)cc(/C=C/C(=O)O)cc1OC | 4.32% (inactive)
90 | CCCN1C(=O)c2ccccc2NC1c1ccc(O)c(OC)c1 (centres undefined) | 45.1% (active)
91 | COc1cc(/C=C2/SC(=O)N(C)C2=O)cc(Br)c1OC | -1.8% (inactive)
92 | Cn1c(SCC(=O)c2ccc([N+](=O)[O-])cc2)nnc1C(F)(F)F | 4.67% (inactive)
93 | Cc1ccc(NC(=O)C2CC3CCCN3C23C(=O)Nc2ccccc23)cc1 (centres undefined) | 11.1% (inactive)
94 | COc1ccc(Nc2nc3nonc3nc2Nc2ccc(OC)cc2OC)c(OC)c1 | -7.35% (inactive)
